tim23-1 inh: growth inhibitors of tim23-1 mutant yeast; S. cerevisiae tim23-1 growth, BacTiter-Glo luminescence, 24 h; inhibition, % at 20 µM; 330,000 tested, 1.3% active; AID 463212;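 active = growth inhibition of the mutant yeast at or above 50%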;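 also: temperature-sensitive mutant grown at 25 °C; plate controls were DMSO-treated mutant yeast for no effect and medium wells lacking yeast for full effect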
tim10-1 inh: tim10-1 yeast growth inhibition. S. cerevisiae tim10-1 ts strain growth, BacTiter-Glo, 24 h. inhibition, % at 20 µM. AID 463190. 330,000 tested, 2.2% active;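 active = inhibition of at least 40%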;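 also: mutant grown at 25 °C; 0% = DMSO wells with yeast and 100% = wells holding no yeast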
NLRP3 yeast inh: inhibitors of NALP3 inflammasome in yeast; Yeast reconstituted NLRP3/ASC/caspase-1, beta-gal luminescence, 24 h; inhibition, % at 10 µM; AID 2825; 330,000 tested, 0.39% active;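 active = inhibition of 50% or more; inactive = inhibition below 50%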;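 also: plate controls were induced DMSO wells for no effect and uninduced yeast grown without galactose for full effect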
PfHsp90 set2: growth inhibition of yeast expressing Plasmodium Hsp90; S. cerevisiae expressing PfHsp90, BacTiter-Glo ATP, 48 h; yeast lacking PDR1 and PDR3 efflux regulators; AID 504621; inhibition, % at 9.4 µM; 310,000 tested, 0.32% active;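 active = every replicate shows inhibition above about 80%, whatever the replicate mean, limit read from the data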;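 also: 0% = DMSO neutral controls and 100% = 20 µM radicicol positive controls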
TIM10 inh: growth inhibitors of TIM10 yeast strain; S. cerevisiae TIM10 strain growth, BacTiter-Glo luminescence, 24 h; inhibition, % at 10 µM; 330,000 tested, 1.4% active; AID 463195;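 active = inhibition of 40% or more at the single tested concentration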;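 also: wild-type TIM10 isogenic control strain grown at permissive 25 °C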
NALP3 yeast conf: NALP3 inhibition confirmation in yeast; 1,300 tested, 81% active; inhibition, % at 10 µM; shares compounds with NLRP3 yeast inh; yeast expressing human NALP3, luminescence; in the data active = inhibition above about 48%
Casp1-ASC yeast: counter-screen for NALP3 inhibitors: yeast caspase-1-ASC; AID 488784; inhibition, % at 10 µM; shares compounds with NLRP3 yeast inh; 1,000 tested, 66% active; yeast expressing Caspase-1-ASC, luminescence counter screen
NALP3 yeast rt: retest-confirmed inhibitor of NALP3 in yeast; shares compounds with NLRP3 yeast inh; yeast expressing human NALP3, luminescence read-out; inhibition, % at 10 µM; 1,000 tested, 53% active; AID 488794
Starred values were filed as active, the others as inactive; . = no result shown. Compounds with a hit are over-represented: about 3.7% of the library has one in this group of screens. Rule as the data show it, unless noted: active = inhibition above about 50%; inactive = the rest.

SMILES	tim23-1 inh	tim10-1 inh	NLRP3 yeast inh	PfHsp90 set2	TIM10 inh	NALP3 yeast conf	Casp1-ASC yeast	NALP3 yeast rt
c1ccc(CSc2nnc(-c3cccs3)n2Cc2ccco2)cc1	34.1	39.5	-103.1	.	22.8	-1.6	.	.
COc1ccc(C(=O)NCC(=O)OCc2ccc(Cl)cc2Cl)cc1OC	13.3	10.7	6.8	9.6	1.4	.	.	.
Cc1cc(C)n2ncc(-c3cccc(Br)c3)c2n1	22.0	25.1	50.5*	-5.0	-5.3	61.6*	31.0	24.4
CC(C)c1ccc(NC(=O)CNS(=O)(=O)c2ccc(F)cc2)cc1	17.5	12.3	10.9	-12.1	4.6	.	.	.
O=C(Cc1ccc(Cl)cc1)NN1C(=O)c2ccccc2C1=O	7.6	8.5	1.2	-1.4	2.4	.	.	.
CCC(=Nc1ccccc1O)C1=C(O)CC(c2ccccc2)CC1=O (stereo not given)	15.1	-8.3	62.1*	39.8	10.4	73.9*	55.0*	56.1*
C[C@H](CO)N1C[C@H](C)[C@@H](CN(C)C(=O)Nc2ccc(C(F)(F)F)cc2)Oc2c(NC(=O)Nc3ccc(C(F)(F)F)cc3)cccc2C1=O	29.5	18.4	13.3	-5.4	0.4	.	.	.
N#Cc1ccc(OCC(=O)N2CCN(S(=O)(=O)c3cccc(Cl)c3)CC2)cc1	12.1	8.3	9.9	9.3	2.5	.	.	.
O=C(Nc1cccc(S(=O)(=O)N2CCOCC2)c1)c1ccc2ccccc2n1	46.3	27.0	-103.5	-17.4	22.4	-2.5	.	.
COc1ccc(S(=O)(=O)n2nc(-c3cc(OC)c(OC)c(OC)c3)cc2N)cc1OC	9.7	12.4	23.3	-19.0	4.4	.	.	.
Cc1cc(N(C)C)ccc1N=Nc1ccc(N)cc1	34.5	27.9	51.1*	0.6	-3.8	44.5	45.5	39.9
Cc1cccc(NC(=O)CSc2nc3nc4c(cc3c(=O)n2-c2ccccc2)CCCC4)c1	16.9	29.3	15.2	-18.1	14.7	.	.	.
CCc1ccc(OCc2nnc(SCC(=O)NC3CCCCC3)o2)cc1	9.2	19.1	14.1	-17.4	14.8	.	.	.
Cc1cccc(OCc2nc3ccccc3n2C)c1	14.4	0.4	53.8*	7.4	-2.5	72.2*	54.9*	41.2
O=C(O)c1ccc2c(c1)C(=O)N(Cc1ccccc1)C2=O	9.7	5.8	6.1	11.8	-14.4	.	.	.
CCOc1ccc(NC(=O)CN2C(=O)NC(C)(c3ccc(OC(F)F)cc3)C2=O)cc1 (stereo not given)	8.3	4.2	-22.0	12.7	-7.8	.	.	.
O=C(c1cccc(Cl)c1)N1CCN(Cc2ccccc2F)CC1	2.7	17.8	7.9	-14.1	0.7	.	.	.
CCCCOC(=O)Nc1nnc(CCc2ccccc2)s1	21.5	13.1	52.5*	-14.7	21.2	33.4	.	.
CCCCCOC(=O)CC(C(=O)OCCCCC)N1CCCCC1 (stereo not given)	21.8	21.5	1.3	-4.4	4.7	.	.	.
O=C(Cc1c[nH]c2ccccc12)N1CCc2ccccc21	14.0	19.9	62.0*	2.8	12.0	38.2	60.0*	59.8*
COc1cccc(C(=O)Nc2cccc3c2ccc2cccn23)c1	7.1	11.6	16.5	-15.1	-4.5	.	.	.
COc1cccc(CNC(=S)Nc2cc(C)cc(C)c2)c1	5.2	30.2	-18.1	-10.1	-9.6	.	.	.
CCOc1ccc(-n2cc(C(=O)N3CCCCCC3)c3cc(OC)c(OC)cc3c2=O)cc1	15.8	11.3	1.7	-15.6	23.7	.	.	.
O=C(Nc1nnc(-c2ccco2)s1)C1CCCCC1	-1.5	6.2	58.4*	20.5	-11.6	42.0	37.1	36.0
COC(=O)c1ccccc1Oc1ccc(NC(=O)c2ccco2)cc1	20.3	16.3	51.0*	9.8	16.5	68.4*	48.9	34.9
SMILES	tim23-1 inh	tim10-1 inh	NLRP3 yeast inh	PfHsp90 set2	TIM10 inh	NALP3 yeast conf	Casp1-ASC yeast	NALP3 yeast rt
NCCOc1ccccc1-c1ccccc1	-8.4	-6.0	54.3*	-55.6	-0.4	66.3*	56.5*	50.3*
CCn1c(=O)c([N+](=O)[O-])c(NCc2ccco2)c2ccccc21	8.0	9.6	13.6	.	13.8	.	.	.
Cc1cc(NC(=O)CCC(=O)N(CC(=O)NC2CCCC2)c2ccc(F)c(Cl)c2)no1	-0.4	13.6	19.7	-16.8	7.1	.	.	.
CCOP(=O)(OCC)C(NC(=O)c1cc([N+](=O)[O-])cc([N+](=O)[O-])c1)C(F)(F)F (stereo not given)	10.4	4.9	5.0	-2.0	1.2	.	.	.
COc1ccc(C(=O)NCCCc2ccccc2)cc1OC	10.8	15.7	28.8	9.6	6.6	.	.	.
Cc1ccc(/C=C(\C#N)c2nc3ccccc3[nH]2)s1	5.2	-42.6	51.1*	18.1	22.2	63.0*	44.6	46.9
Cc1cc(C)c(C(=O)/C=C/c2cccs2)c(=O)[nH]1	13.9	13.5	-1.4	-17.9	-3.6	.	.	.
COc1ccccc1NC(=O)Nc1ncccc1C	21.3	-2.9	60.4*	.	-2.6	71.3*	.	.
Cc1ccc(O)c(O)c1	12.1	9.0	.	.	-9.8	.	.	.
CC(=O)O[C@H]1CC[C@@]2(C)C(CCC3C2CC[C@]2(C)OC(=O)CCC32)C1 (stereo not given in full)	-32.7	-48.8	59.9*	.	-47.3	57.5*	58.7*	35.1
CCc1ccccc1S(=O)(=O)Cc1ccc(C(=O)NCc2cccs2)o1	1.5	21.7	22.3	.	6.8	.	.	.
CN(CC(=O)Nc1ccc(F)cc1)C(=O)CNC(=O)C1CCCCC1	-0.8	6.6	14.7	.	5.2	.	.	.
Cc1ccc(CSc2nc3ccsc3c(=O)n2Cc2ccccn2)cc1	40.4	-13.7	-1.6	77.8*	19.3	.	.	.
FC(F)(F)c1cc(-c2ccco2)nc(NCc2cccnc2)n1	3.0	14.7	53.0*	-3.4	9.5	66.3*	52.2*	36.3
Cc1ccc(NC(=O)Cc2ccsc2)cc1Cl	14.9	-0.4	54.1*	-3.4	-3.9	67.9*	43.4	38.4
O=S(=O)(c1ccc(Cl)cc1Cl)n1ccc2cccnc21	26.6	-13.9	72.9*	9.8	-21.4	67.1*	65.5*	42.6
COc1ccc(C(=O)NN/C(C)=C/C(=O)C(F)(F)C(F)(F)C(F)(F)F)cc1	40.6	-10.9	56.7*	-3.6	6.7	45.0*	40.1	30.8
COc1ccccc1NC(=O)COc1cccnc1[N+](=O)[O-]	5.4	14.5	51.2*	.	9.3	67.2*	75.2*	62.0*
CNC(=O)/C(C#N)=C/c1ccc(OCCOc2ccccc2)cc1	31.7	-8.5	55.6*	-16.1	-7.6	72.8*	57.6*	48.4
COc1cccc(/C(C)=N/NS(=O)(=O)c2ccc(Cl)cc2)c1	25.8	28.2	-6.5	-2.8	11.4	.	.	.

Screens from PubChem BioAssay.
